Test results published in PubChem BioAssay.
Activity calls are given as the source filed them. Rule as the data show it: active = fold change permeability below about 0.7 or above about 1.3; inactive = in between.

assay: modulators of brain endothelial barrier permeability, primary screen, cell-based, FITC-avidin fluorescence, HTS (AID 1963498); conditions: actives lie on both sides; also: test concentration not given here

**Q.** Which fold change permeability does the source give for COc1ccc(-c2cc3ncc(C)n3c(Nc3ncccc3C(N)=O)n2)cc1OC here?
**A.** 1.6 (active)

**Q.** For CCN(CC)CCNC(=O)c1cc(S(C)(=O)=O)ccc1OC, which fold change permeability is on record?
**A.** 0.9 (inactive)

**Q.** Which fold change permeability does the source give for CNC(=O)Nc1cc(Oc2cncc(OC)c2)c(C2CCCOC2)cn1 (configuration not stated) here?
**A.** 1.1 (inactive)

**Q.** Which fold change permeability does the source give for O=c1n(CCCN2CCN(c3cccc(Cl)c3)CC2)nc2ccccn12 here?
**A.** 1.1 (inactive)

**Q.** For Cc1cc(C)c(/C=C2\C(=O)Nc3ccccc32)[nH]1, which fold change permeability is on record?
**A.** 23.2 (active)

**Q.** With C[C@H]1O[C@@H](n2cc(F)c(=O)[nH]c2=O)[C@H](O)[C@@H]1O as the molecule, how does the fold change permeability read?
**A.** 0.8 (inactive)

**Q.** With CO[C@@]1(NC(=O)CSCC#N)C(=O)N2C(C(=O)O)=C(CSc3nnnn3C)CS[C@@H]21 as the molecule, how does the fold change permeability read?
**A.** 0.9 (inactive)

**Q.** For C=C1C[C@H]2[C@@H]3CCC4=CC(=O)CC[C@@H]4[C@H]3CC[C@]2(C)[C@@]1(OC(C)=O)C(C)=O, which fold change permeability is on record?
**A.** 1.1 (inactive)

**Q.** For COc1ccc(-c2ccc(N)[n+](CCCC(=O)O)n2)cc1, which fold change permeability is on record?
**A.** 0.8 (inactive)

**Q.** With COCCNC(=O)COc1ccc(OCCNC[C@H](O)COc2ccccc2)cc1 as the molecule, how does the fold change permeability read?
**A.** 1 (inactive)

**Q.** For CC(=O)O[C@H]1C[C@@H]2CC[C@@H]3[C@H](CC[C@@]4(C)[C@H]3C[C@H]([N+]3(C)CCCCC3)[C@@H]4OC(C)=O)[C@@]2(C)C[C@@H]1[N+]1(C)CCCCC1, which fold change permeability is on record?
**A.** 1 (inactive)

**Q.** Which fold change permeability does the source give for CCc1ccc(/C=C2/SC(=S)NC2=O)cc1 here?
**A.** 1.4 (active)

**Q.** With CC/C(=N\NC(=O)c1ccnc(NCCCN2CCOCC2)c1)c1ccc(Cl)cc1O as the molecule, how does the fold change permeability read?
**A.** 0.8 (inactive)

**Q.** For Oc1ccc(O)cc1, which fold change permeability is on record?
**A.** 1.4 (active)

**Q.** Which fold change permeability does the source give for N[C@@H](Cc1ccc(O)c(I)c1)C(=O)O here?
**A.** 1.9 (active)

**Q.** For N#C/C(=C\c1ccc(O)c(O)c1)C(=O)c1ccc(O)c(O)c1, which fold change permeability is on record?
**A.** 1.8 (active)

**Q.** With CCCCN(CCCC)CC(O)c1cc(Cl)cc2c1-c1ccc(Cl)cc1/C2=C/c1ccc(Cl)cc1 (configuration not stated) as the molecule, how does the fold change permeability read?
**A.** 0.9 (inactive)

**Q.** Which fold change permeability does the source give for CO/N=C(\C(=O)N[C@@H]1C(=O)N2C(C(=O)O)=C(COC(C)=O)CS[C@H]12)c1csc(N)n1 (stereo in doubt) here?
**A.** 0.8 (inactive)

**Q.** Which fold change permeability does the source give for Cc1cc2c(s1)Nc1ccccc1N=C2N1CCN(C)CC1 here?
**A.** 0.7 (active)

**Q.** Which fold change permeability does the source give for CN(C)CCC(c1ccc(Cl)cc1)c1ccccn1 (configuration not stated) here?
**A.** 1.1 (inactive)

**Q.** For COc1cc(C(=O)OCCCN2CCCN(CCCOC(=O)c3cc(OC)c(OC)c(OC)c3)CC2)cc(OC)c1OC, which fold change permeability is on record?
**A.** 1.5 (active)

**Q.** With Cc1ccc(CNCC2(F)CCN(C(=O)c3ccc(F)c(Cl)c3)CC2)nc1 as the molecule, how does the fold change permeability read?
**A.** 1.3 (active)
